Test results from PubChem BioAssay AID1159580 (chemical genetic matrix, 2015).
Where “and” joins values, the source holds several entries; their conditions need not be identical. Identical values can stand only once. Hit rate of the full screen: of about 5,500 compounds, about 2,000 (36%) were called active. Roughly 18% stayed inconclusive and do not appear here. Cut-off read from the data, not from the text of the source: active = normalized growth mostly below about 0.91 (no sharp cut-off); inconclusive = no clear call, values can overlap the other calls; inactive = mostly above about 0.92. Some of the results follow.

Test: chemical genetic growth profiling, strain panel (AID 1159580);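 note: tested at 20 µM; growth read once vehicle control cultures reached saturation at 30 °C; 1 = growth at the plate median or of vehicle wells; lower values mean less growth of the strain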
Settings: S. cerevisiae deletion strains, growth OD

Measured: normalized growth

Cc1ccc(C(=O)c2ccc(CC(=O)O)n2C)cc1
inactive: locus YAL021C, strain ccr4, active compounds read low 1.03 | locus YAL026C, strain drs2, active compounds read low 1.02 | locus YAL030W, strain snc1, active compounds read low 1.01 | locus YBL061C, strain skt5, active compounds read low 1.01 | locus YBR009C, strain hhf1, active compounds read low 0.973 | locus YBR021W, strain FUR4, active compounds read low 1.01 | locus YBR023C, strain chs3, active compounds read low 1 | locus YBR229C, strain ROT2, active compounds read low 1 | locus YBR231C, strain swc5, active compounds read low 1.02 | locus YBR279W, strain paf1, active compounds read low 1 | locus YCL011C, strain gbp2, active compounds read low 0.999 | locus YCL016C, strain dcc1, active compounds read low 0.996 | locus YCL029C, strain bik1, active compounds read low 0.968 | locus YCL061C, strain MRC1, active compounds read low 0.995 | locus YCL069W, strain vba3, active compounds read low 0.986 | locus YCR088W, strain abp1, active compounds read low 1 | locus YDL005C, strain med2, active compounds read low 1.03 | locus YDL035C, strain GPR1, active compounds read low 1.01 | locus YDL040C, strain nat1, active compounds read low 1.01 | locus YDL074C, strain BRE1, active compounds read low 1.01 | locus YDL101C, strain DUN1, active compounds read low 1.01 | locus YDL134C, strain PPH21, active compounds read low 0.996 | locus YDL185W, strain tfp1, active compounds read low 0.977 | locus YDL192W, strain arf1, active compounds read low 0.98 | locus YDR001C, strain nth1, active compounds read low 1 | locus YDR069C, strain doa4, active compounds read low 0.999 | locus YDR101C, strain arx1, active compounds read low 0.985 | locus YDR137W, strain rgp1, active compounds read low 1 | locus YDR150W, strain NUM1, active compounds read low 1.01 | locus YDR159W, strain sac3, active compounds read low 0.956 | locus YDR162C, strain NBP2, active compounds read low 0.995 | locus YDR195W, strain ref2 1.03 | locus YDR297W, strain sur2, active compounds read low 0.991 | locus YDR318W, strain mcm21, active compounds read low 0.956 | locus YDR334W, strain swr1, active compounds read low 1.01 | locus YDR335W, strain msn5, active compounds read low 1.01 | locus YDR388W, active compounds read low 0.972 | locus YDR392W, strain spt3, active compounds read low 0.88 | locus YDR502C, strain sam2, active compounds read low 0.97 | locus YEL003W, strain gim4, active compounds read low 1.01 | locus YEL037C, strain rad23, active compounds read low 0.999 | locus YEL061C, strain CIN8 (second series), active compounds read low 0.999 | locus YEL061C, strain CIN8, active compounds read low 0.998 | locus YER015W, strain faa2, active compounds read low 1.01 | locus YER016W, strain bim1, active compounds read low 0.999 | locus YER110C, active compounds read low 0.969 | locus YER111C, strain swi4, active compounds read low 1.01 | locus YER155C, strain BEM2 (second series), active compounds read low 0.957 | locus YER155C, strain BEM2, active compounds read low 0.996 | locus YER167W, strain BCK2, active compounds read low 0.998 | locus YFR010W, strain ubp6, active compounds read low 0.997 | locus YGL078C, strain dbp3, active compounds read low 0.977 | locus YGL086W, strain mad1, active compounds read low 0.985 | locus YGL167C, strain pmr1, active compounds read low 1.01 | locus YGL173C, strain kem1, active compounds read low 0.985 | locus YGL227W, strain vid30, active compounds read low 1 | locus YGL240W, strain doc1, active compounds read low 1.01 | locus YGL248W, strain PDE1, active compounds read low 1.02 | locus YGL253W, strain hxk2, active compounds read low 0.992 | locus YGR078C, strain PAC10, active compounds read low 1 | locus YGR135W, strain pre9, active compounds read low 0.97 | locus YGR229C, strain SMI1, active compounds read low 1.01 | locus YGR252W, strain gcn5, active compounds read low 0.975 | locus YHR013C, strain ard1, active compounds read low 1.03 | locus YHR027C, strain rpn1, active compounds read low 1.01 | locus YHR030C, strain SLT2, active compounds read low 1 and 0.957 | locus YHR079C, strain IRE1 (second series), active compounds read low 0.964 | locus YHR079C, strain IRE1, active compounds read low 0.976 | locus YHR094C, strain hxt1, active compounds read low 0.973 | locus YHR129C, strain ARP1, active compounds read low 1 | locus YHR142W, strain chs7, active compounds read low 1.02 | locus YHR200W, strain rpn10, active compounds read low 0.979 | locus YIL066C, strain RNR3, active compounds read low 1 | locus YIL073C, strain SPO22, active compounds read low 0.924 | locus YIL125W, strain kgd1, active compounds read low 0.985 | locus YIR030C, strain dcg1, active compounds read low 0.978 | locus YJL092W, strain hpr5, active compounds read low 1.02 | locus YJL095W, strain BCK1 (second series), active compounds read low 1.02 | locus YJL095W, strain BCK1, active compounds read low 1.01 and 0.969 | locus YJL115W, strain asf1, active compounds read low 1.03 | locus YJL129C, strain trk1, active compounds read low 1.02 | locus YJL134W, strain LCB3, active compounds read low 1 | locus YJL154C, strain vps35, active compounds read low 1.01 | locus YJL164C, strain tpk1, active compounds read low 0.997 | locus YJL166W, strain qcr8, active compounds read low 1.02 | locus YJL168C, strain set2, active compounds read low 0.975 | locus YJL187C, strain SWE1 (second series), active compounds read low 1 | locus YJR043C, strain POL32, active compounds read low 0.995 | locus YJR066W, strain TOR1, active compounds read low 0.929
